Screens from PubChem BioAssay.
Only some compounds are listed: those with a hit (about 1.6% of all), similar ones and a draw of the others.
KCNQ2 pot = potentiators of rat KCNQ2 potassium channel; Potassium voltage-gated channel subfamily KQT member 2 (Rattus norvegicus), O88943; B-score at 10 µM; CHO-K1 KCNQ2, FluxOR thallium flux fluorescence; active compounds read high; AID 2239, 2010; actives 0.54% (n = 310,000);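 active means fluorescence ratio B-score at least 3 SD of library B-scores, with initial fluorescence B-score within 3 of them, cut at about 5.3 in these data; same plate scores as AID 2156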;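 further: B-score of peak minus minimum over baseline fluorescence ratio after K+ and Tl+ stimulus; positive B-score means potentiation of KCNQ2 with more thallium influx and brighter signal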
KCNQ2 block = rat KCNQ2 potassium channel inhibitors, primary screen, cell-based, CHO-K1, FluxOR thallium flux, B-score; B-score at 10 µM; Potassium voltage-gated channel subfamily KQT member 2 (Rattus norvegicus), O88943; actives 1.1% (n = 310,000); AID 2156, 2009; 20 min; active compounds read low;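 active means fluorescence ratio B-score at most minus 3 library SDs, with starting brightness B-score within 2 library SDs, cut at about -5.5 in these data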
KCNQ2 inh conf = rat KCNQ2 potassium channel inhibitors, confirmation, cell-based, thallium flux | AID 493025, 2011 | KCNQ2-expressing cells, inhibition; active compounds read low | actives 57% (n = 1,000) | activity change, negative = inhibition, % at 10 µM | shares compounds with KCNQ2 block;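 further: 0% = vehicle wells and values are ratio percent relative to vehicle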
KCNQ1 spec = human KCNQ1 channel inhibition, counter-screen for KCNQ2 inhibitor project, cell-based, FluxOR thallium flux; shares compounds with KCNQ2 block; KCNQ1-expressing cells, FluxOR thallium flux fluorescence; active compounds read low; activity change, negative = inhibition, % at 10 µM; actives 15% (n = 1,000); AID 493026, 2011;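 active means activity change at least 3 SD of negative controls below their mean in both duplicate wells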;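 further: CHO cells stably transfected with KCNQ1 and depolarized by potassium stimulus; peak minus minimum fluorescence over baseline after thallium addition; 0% = vehicle negative control and -100% = blank without thallium stimulus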
Target sequence (P51787 whole entry, looked up): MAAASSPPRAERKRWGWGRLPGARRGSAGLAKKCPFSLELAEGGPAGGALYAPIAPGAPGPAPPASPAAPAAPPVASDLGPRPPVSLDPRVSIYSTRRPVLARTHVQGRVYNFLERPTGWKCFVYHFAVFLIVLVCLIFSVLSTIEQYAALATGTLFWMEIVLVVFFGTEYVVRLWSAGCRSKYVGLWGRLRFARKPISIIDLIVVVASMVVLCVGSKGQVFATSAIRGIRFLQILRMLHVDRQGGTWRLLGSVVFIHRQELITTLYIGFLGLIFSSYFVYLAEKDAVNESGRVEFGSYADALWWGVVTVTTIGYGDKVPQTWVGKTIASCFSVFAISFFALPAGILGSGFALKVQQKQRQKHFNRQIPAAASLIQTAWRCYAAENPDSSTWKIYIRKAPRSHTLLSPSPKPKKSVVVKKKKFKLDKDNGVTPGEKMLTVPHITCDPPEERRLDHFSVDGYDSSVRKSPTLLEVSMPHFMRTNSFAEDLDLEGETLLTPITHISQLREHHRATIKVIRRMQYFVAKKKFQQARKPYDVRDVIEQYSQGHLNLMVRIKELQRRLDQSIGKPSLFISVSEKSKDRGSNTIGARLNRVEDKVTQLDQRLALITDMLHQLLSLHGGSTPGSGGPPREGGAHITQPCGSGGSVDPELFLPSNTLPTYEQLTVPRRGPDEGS
CHO parental ctr = thallium flux change in parental CHO cells, counter-screen for KCNQ2 inhibitor project. shares compounds with KCNQ2 block. active compounds read low. activity change, % at 10 µM. actives 14% (n = 1,000). AID 493029, 2011;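 further: 0% = vehicle negative controls with stimulus buffer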
KCNQ2 patch conf = rat KCNQ2 channel inhibitors, confirmation, cell-based, automated patch clamp, single concentration; shares compounds with KCNQ2 block; KCNQ2-expressing cells, automated patch clamp current; calls only at 10 µM; actives 49% (n = 550); AID 588531, 2011
* hit, by the source's call; i = inactive; . = not tested or not shown; + = active, no number. Unless noted, how the calls were made is not given here.

SMILES	KCNQ2 pot	KCNQ2 block	KCNQ2 inh conf	KCNQ1 spec	CHO parental ctr	others
Cc1ccc(NC(=O)c2cccc(C(=O)Nc3ccc(C)c(C)c3)n2)cc1C	-6.41	-6.41*	.	.	.
CCOC(=O)c1c(S(=O)(=O)N2CCN(c3ccc(C(C)=O)cc3)CC2)c(C)n(C)c1C	0.89	i	.	.	.
COc1cc(C2C(C#N)=C(N)N(N(C)C)C3=C2C(=O)CC(C)(C)C3)ccc1O (configuration not stated)	1.47	i	.	.	.
O=C(c1cn(-c2ccccc2)nc1-c1cccs1)N(CCO)Cc1ccccc1	-7.53	-7.53*	i	i	i
c1ccc(C(NCCNC(c2ccccc2)c2ccccc2)c2ccccc2)cc1	-7.23	-7.23*	-28.5%*	i	i	KCNQ2 patch conf=i
COC(=O)c1ccc(COC(=O)c2ccc(SC)cc2OC)cc1	.	i	.	.	.
COc1cc2c(C(=O)N3CCN(C)CC3)c(C)n(-c3ccccc3)c2cc1Br	.	i	.	.	.
COCCn1cc(C(=O)N2CCCC(C)C2)c2c3ccccc3n(C)c2c1=O (configuration not stated)	-6.62	-6.62*	.	.	.
Cc1ccccc1CC(=O)NCC1CCCCC1	4.23	i	.	.	.
CC(=O)Nc1ccc(NC(=O)CSc2nnc(C)n2-c2ccccc2)cc1	.	i	.	.	.
O=c1[nH]cc(N=Cc2cc([N+](=O)[O-])ccc2O)c(=O)[nH]1	.	i	.	.	.
COc1ccc(Br)cc1C(=O)Nc1ccccc1N1CCCC1	.	i	.	.	.
COc1ccc(NC(=O)COc2ccc3c(C)cc(=O)oc3c2)cc1S(=O)(=O)N1CCCCC1	0.1	i	.	.	.
CN(Cc1ccccc1)C1CCCN(C(=O)c2ccc(Cl)s2)C1 (configuration not stated)	.	i	.	.	.
Cc1cccc(NC(=O)C2(c3ccccc3)CC2(Cl)Cl)c1 (configuration not stated)	.	i	.	.	.
Cc1ccc(-n2nnnc2SCC(=O)c2cc(C)n(-c3cc(C)on3)c2C)c(C)c1	-7.47	-7.47*	i	i	i
O=C(CSc1nc2ccccc2o1)Nc1ccc(N2CCOCC2)cc1	.	i	.	.	.
Cc1cccc(NC(=O)c2ccc3c(c2)CCN3S(C)(=O)=O)c1	0.5	i	.	.	.
Cc1ccc(C)c(OCc2cc(C(=O)N(C)Cc3nccs3)no2)c1	1.51	i	.	.	.
O=C(NCCCN1CCOCC1)c1cccnc1SCc1ccccc1Cl	0.06	i	.	.	.
Cc1ccccc1C(=O)Nc1ccnn1C1CCN(C(=O)c2cnsn2)CC1	0.16	i	.	.	.
O=C(O)c1ccc(NC(=S)NC(=O)c2cccc(COc3ccccc3)c2)cc1	.	i	.	.	.
CCCCC1=CC2=CC(=O)C(C)(OC(=O)c3ccc(Cl)nc3)C(=O)C2=CO1 (configuration not stated)	.	i	.	.	.
Cc1cc(-n2c(C)cc(C(=O)CSc3ccc4c(c3)OCCO4)c2C)no1	-6.94	-6.94*	-14.5%*	i	i	KCNQ2 patch conf=+
CSc1cccc(CN2CCCC(CO)(Cc3cccc(Cl)c3)C2)c1 (configuration not stated)	-6.99	-6.99*	i	i	i
SMILES	KCNQ2 pot	KCNQ2 block	KCNQ2 inh conf	KCNQ1 spec	CHO parental ctr	others
CC(=O)NS(=O)(=O)c1ccc(NC(=O)CSc2ccc(C)cc2)cc1	0.02	i	.	.	.
CC(C)=CCc1c(O)cc2oc3c(CC=C(C)C)c(O)c(O)c(CC=C(C)C)c3c(=O)c2c1O	-11.9	-11.9*	-48.0%*	-42.5%*	-27.5%*	KCNQ2 patch conf=i
CCOC(=O)CNc1c(-c2ccccc2)nc2ccc(Cl)cn12	-7.04	-7.04*	-32.5%*	i	i	KCNQ2 patch conf=+
Cc1[nH]n(-c2ccccc2)c(=O)c1CCO	0.23	i	.	.	.
Cc1ccccc1OCc1nnc(SCC(=O)O)n1-c1ccccc1	0.78	i	.	.	.
Cc1ccc(C)c(C(C)NC(=S)NCc2ccc(F)cc2)c1 (configuration not stated)	.	i	.	.	.
CNC(=O)c1nnn(Cc2ccccc2)c1NC(=O)C(F)(F)F	0.43	i	.	.	.
Cc1ccc(C)c(N2CCN(C(=O)C(Cc3ccccc3)n3cccc3)CC2)c1 (configuration not stated)	-7.03	-7.03*	-24.0%*	i	i	KCNQ2 patch conf=i
CCOc1ccc(-c2cc(C(=O)Nc3ccc4c(c3)OCCO4)c3ccccc3n2)cc1	-9.14	-9.14*	i	i	i
CCSc1n[nH]c2nc3c(c(=O)n12)C1(CCCC1)Cc1ccccc1-3	.	i	.	.	.
CCN(CC)C(=O)c1[nH]cnc1C(=O)NCC(=O)OCc1ccccc1	.	i	.	.	.
C=CCn1c(CSCc2ccc(C)cc2)nnc1SCC(=O)NCc1ccccc1	-8.42	-8.42*	-22.0%*	i	i	KCNQ2 patch conf=+
Cc1ccc(Sc2c(C#N)c(-c3ccccc3)nn2C)cc1	-8.49	-8.49*	i	i	i
COc1ccc(-n2c(=O)c3c4c(sc3n(CC(=O)Nc3cc(C)[nH]n3)c2=O)CCCC4)c(OC)c1	-6.66	-6.66*	i	i	i
CCn1nnc(-c2ccccc2NS(=O)(=O)c2ccc(S(=O)(=O)N(C)C3CCCCC3)cc2)n1	.	i	.	.	.
Cc1ccccc1OCC(=O)Nc1cc(Cl)ccc1Oc1ccccc1	-7.37	-7.37*	-26.5%*	i	i	KCNQ2 patch conf=i
O=C1CNC(=S)N1CCc1ccc(O)c(O)c1	.	i	.	.	.
O=C(NCCC(=O)N(CCc1ccccc1)Cc1ccccc1)c1ccccc1Cl	-6.71	-6.71*	-32.0%*	i	i	KCNQ2 patch conf=+
CCN(CC)C(=O)C1CCCN(C(=O)c2oc3ccc(C)cc3c2C)C1 (configuration not stated)	-6.97	-6.97*	i	i	i
COc1ccc(C(=O)NNC(=O)CCn2nnc(-c3ccc(Cl)cc3)n2)cc1OC	.	i	.	.	.
COc1ccc(OC)c(NC(=O)CC2Oc3ccccc3NC2=O)c1 (configuration not stated)	.	i	.	.	.
Cc1cc(C)n(-c2nc(SCC(=O)O)c3c4c(sc3n2)COC(C)(C)C4)n1	.	i	.	.	.
Cc1ccc(C(CC(=O)c2ccc(Cl)cc2)C(=O)O)cc1 (configuration not stated)	.	i	.	.	.
CCc1noc(C)c1C(=O)N(CC)CC(=O)Nc1ccccc1C(F)(F)F	0.74	i	.	.	.
c1ccc(-c2noc(-c3ccccc3-c3ccccc3)n2)cc1	-8.63	-8.63*	-24.0%*	i	i	KCNQ2 patch conf=i
